Data: ChEMBL document CHEMBL1961873, “Compounds: GSK PKIS; Assays: Nanosyn kinase panel” (2012)

Tests used:
[1] = target: T1, Tyrosine-protein kinase ITK/TSK (Homo sapiens) (UniProt Q08881); details: at 1 µM;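 further: values are mean percent inhibition of ITK from the GSK PKIS screen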
T1 sequence (whole entry): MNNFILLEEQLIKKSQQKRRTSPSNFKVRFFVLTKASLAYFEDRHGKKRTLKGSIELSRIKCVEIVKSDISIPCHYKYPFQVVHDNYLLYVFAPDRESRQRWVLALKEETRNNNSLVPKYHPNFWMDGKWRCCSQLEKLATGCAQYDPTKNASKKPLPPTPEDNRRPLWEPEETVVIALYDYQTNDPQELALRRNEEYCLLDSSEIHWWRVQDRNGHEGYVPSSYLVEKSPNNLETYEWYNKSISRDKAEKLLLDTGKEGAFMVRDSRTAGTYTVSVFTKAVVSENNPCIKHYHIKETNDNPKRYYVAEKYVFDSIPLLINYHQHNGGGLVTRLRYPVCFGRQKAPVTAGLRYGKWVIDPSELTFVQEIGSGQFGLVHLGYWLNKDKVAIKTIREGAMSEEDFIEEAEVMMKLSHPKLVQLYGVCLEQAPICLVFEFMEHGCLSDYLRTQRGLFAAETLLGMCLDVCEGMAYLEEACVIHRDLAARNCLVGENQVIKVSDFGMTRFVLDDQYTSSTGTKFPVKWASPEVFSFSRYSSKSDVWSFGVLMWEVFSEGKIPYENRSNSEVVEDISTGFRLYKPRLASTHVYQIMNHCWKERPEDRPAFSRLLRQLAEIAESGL

[2] = target: Tyrosine-protein kinase JAK1 (Homo sapiens) (UniProt P23458); details: at 0.1 µM
[3] = target: Tyrosine-protein kinase JAK1 (Homo sapiens) (UniProt P23458); details: at 1 µM
[4] = target: Tyrosine-protein kinase JAK2 (Homo sapiens) (UniProt O60674); details: at 0.1 µM
[5] = target: Tyrosine-protein kinase JAK2 (Homo sapiens) (UniProt O60674); details: at 1 µM
[6] = target: T2, Tyrosine-protein kinase JAK3 (Homo sapiens) (UniProt P52333); details: at 0.1 µM
T2 sequence (whole entry): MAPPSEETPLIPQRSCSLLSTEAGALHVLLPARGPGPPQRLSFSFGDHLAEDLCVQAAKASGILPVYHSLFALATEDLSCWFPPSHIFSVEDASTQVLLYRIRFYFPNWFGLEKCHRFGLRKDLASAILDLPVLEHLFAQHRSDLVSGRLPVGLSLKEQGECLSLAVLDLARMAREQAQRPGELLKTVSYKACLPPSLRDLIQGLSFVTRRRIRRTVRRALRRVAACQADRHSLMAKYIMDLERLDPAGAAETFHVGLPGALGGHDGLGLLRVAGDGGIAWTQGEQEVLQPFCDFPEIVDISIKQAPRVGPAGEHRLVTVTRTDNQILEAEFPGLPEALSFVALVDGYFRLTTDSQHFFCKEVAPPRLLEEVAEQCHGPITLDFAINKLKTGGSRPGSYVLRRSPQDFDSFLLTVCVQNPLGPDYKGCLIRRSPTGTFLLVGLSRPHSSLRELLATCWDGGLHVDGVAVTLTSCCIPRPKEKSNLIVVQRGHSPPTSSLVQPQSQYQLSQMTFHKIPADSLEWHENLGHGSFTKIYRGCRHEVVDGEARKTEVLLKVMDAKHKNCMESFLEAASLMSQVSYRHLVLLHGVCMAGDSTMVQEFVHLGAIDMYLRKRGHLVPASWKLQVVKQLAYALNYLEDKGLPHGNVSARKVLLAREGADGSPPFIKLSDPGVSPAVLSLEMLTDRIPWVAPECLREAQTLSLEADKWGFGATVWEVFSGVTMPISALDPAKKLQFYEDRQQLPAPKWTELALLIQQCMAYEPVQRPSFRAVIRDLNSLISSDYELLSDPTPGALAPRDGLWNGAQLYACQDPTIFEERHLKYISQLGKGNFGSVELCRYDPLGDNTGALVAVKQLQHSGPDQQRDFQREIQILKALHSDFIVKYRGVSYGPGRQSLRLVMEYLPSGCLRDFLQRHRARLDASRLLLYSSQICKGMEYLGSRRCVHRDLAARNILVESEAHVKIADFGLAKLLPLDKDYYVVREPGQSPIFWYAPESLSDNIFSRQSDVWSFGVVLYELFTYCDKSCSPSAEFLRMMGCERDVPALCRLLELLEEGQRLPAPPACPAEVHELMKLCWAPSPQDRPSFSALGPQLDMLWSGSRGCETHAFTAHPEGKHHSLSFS

[7] = target: T2, Tyrosine-protein kinase JAK3 (Homo sapiens); details: at 1 µM
[8] = target: Vascular endothelial growth factor receptor 2 (Homo sapiens) (UniProt P35968); details: at 0.1 µM
[9] = target: Vascular endothelial growth factor receptor 2 (Homo sapiens) (UniProt P35968); details: at 1 µM
[10] = target: Mast/stem cell growth factor receptor Kit (Homo sapiens) (UniProt P10721); details: at 0.1 µM
[11] = target: Mast/stem cell growth factor receptor Kit (Homo sapiens) (UniProt P10721); details: at 1 µM
[12] = test system: Mast/stem cell growth factor receptor Kit (Homo sapiens), P10721 [D816V]; details: at 0.1 µM
[13] = test system: Mast/stem cell growth factor receptor Kit (Homo sapiens), P10721 [D816V]; details: at 1 µM
[14] = test system: Mast/stem cell growth factor receptor Kit (Homo sapiens), P10721 [T670I]; details: at 0.1 µM
[15] = test system: Mast/stem cell growth factor receptor Kit (Homo sapiens), P10721 [T670I]; details: at 1 µM
[16] = test system: Mast/stem cell growth factor receptor Kit (Homo sapiens), P10721 [V560G]; details: at 0.1 µM
[17] = test system: Mast/stem cell growth factor receptor Kit (Homo sapiens), P10721 [V560G]; details: at 1 µM
[18] = target: Tyrosine-protein kinase Lck (Homo sapiens) (UniProt P06239); details: at 0.1 µM
[19] = target: Tyrosine-protein kinase Lck (Homo sapiens) (UniProt P06239); details: at 1 µM
[20] = target: Leukocyte tyrosine kinase receptor (Homo sapiens) (UniProt P29376); details: at 0.1 µM

Sequence of Tyrosine-protein kinase JAK1 (Homo sapiens) (P23458 whole entry): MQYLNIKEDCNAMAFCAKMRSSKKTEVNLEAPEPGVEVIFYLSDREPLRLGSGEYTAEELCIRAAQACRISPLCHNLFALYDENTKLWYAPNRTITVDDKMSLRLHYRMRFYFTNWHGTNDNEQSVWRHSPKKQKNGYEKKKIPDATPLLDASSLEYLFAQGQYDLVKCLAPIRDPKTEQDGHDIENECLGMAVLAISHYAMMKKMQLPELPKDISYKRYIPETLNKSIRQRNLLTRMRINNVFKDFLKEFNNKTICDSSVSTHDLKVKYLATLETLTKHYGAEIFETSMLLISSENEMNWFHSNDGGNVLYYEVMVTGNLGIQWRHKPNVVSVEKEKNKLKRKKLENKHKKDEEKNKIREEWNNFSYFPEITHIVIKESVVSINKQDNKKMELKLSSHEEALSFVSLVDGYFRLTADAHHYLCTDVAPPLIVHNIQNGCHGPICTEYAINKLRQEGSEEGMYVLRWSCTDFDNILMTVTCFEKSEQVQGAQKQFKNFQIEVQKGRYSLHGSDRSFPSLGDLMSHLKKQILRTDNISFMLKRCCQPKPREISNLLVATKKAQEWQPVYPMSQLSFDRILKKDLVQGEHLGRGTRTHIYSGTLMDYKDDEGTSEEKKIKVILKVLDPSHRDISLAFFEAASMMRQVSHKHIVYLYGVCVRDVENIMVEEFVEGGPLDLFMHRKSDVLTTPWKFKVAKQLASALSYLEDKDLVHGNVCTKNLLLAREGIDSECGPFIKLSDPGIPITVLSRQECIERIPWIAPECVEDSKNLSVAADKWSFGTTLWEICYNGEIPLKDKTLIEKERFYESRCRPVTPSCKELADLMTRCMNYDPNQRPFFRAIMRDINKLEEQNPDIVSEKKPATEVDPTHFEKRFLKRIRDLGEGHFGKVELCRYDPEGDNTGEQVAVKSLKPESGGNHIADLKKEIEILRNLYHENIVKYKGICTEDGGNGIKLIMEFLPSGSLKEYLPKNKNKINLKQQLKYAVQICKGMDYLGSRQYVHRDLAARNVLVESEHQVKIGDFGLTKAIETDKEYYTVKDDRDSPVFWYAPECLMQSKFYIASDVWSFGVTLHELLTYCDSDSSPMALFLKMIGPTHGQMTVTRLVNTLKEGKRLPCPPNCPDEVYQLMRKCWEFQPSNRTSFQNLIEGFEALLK
Sequence of Tyrosine-protein kinase JAK2 (Homo sapiens) (O60674 whole entry): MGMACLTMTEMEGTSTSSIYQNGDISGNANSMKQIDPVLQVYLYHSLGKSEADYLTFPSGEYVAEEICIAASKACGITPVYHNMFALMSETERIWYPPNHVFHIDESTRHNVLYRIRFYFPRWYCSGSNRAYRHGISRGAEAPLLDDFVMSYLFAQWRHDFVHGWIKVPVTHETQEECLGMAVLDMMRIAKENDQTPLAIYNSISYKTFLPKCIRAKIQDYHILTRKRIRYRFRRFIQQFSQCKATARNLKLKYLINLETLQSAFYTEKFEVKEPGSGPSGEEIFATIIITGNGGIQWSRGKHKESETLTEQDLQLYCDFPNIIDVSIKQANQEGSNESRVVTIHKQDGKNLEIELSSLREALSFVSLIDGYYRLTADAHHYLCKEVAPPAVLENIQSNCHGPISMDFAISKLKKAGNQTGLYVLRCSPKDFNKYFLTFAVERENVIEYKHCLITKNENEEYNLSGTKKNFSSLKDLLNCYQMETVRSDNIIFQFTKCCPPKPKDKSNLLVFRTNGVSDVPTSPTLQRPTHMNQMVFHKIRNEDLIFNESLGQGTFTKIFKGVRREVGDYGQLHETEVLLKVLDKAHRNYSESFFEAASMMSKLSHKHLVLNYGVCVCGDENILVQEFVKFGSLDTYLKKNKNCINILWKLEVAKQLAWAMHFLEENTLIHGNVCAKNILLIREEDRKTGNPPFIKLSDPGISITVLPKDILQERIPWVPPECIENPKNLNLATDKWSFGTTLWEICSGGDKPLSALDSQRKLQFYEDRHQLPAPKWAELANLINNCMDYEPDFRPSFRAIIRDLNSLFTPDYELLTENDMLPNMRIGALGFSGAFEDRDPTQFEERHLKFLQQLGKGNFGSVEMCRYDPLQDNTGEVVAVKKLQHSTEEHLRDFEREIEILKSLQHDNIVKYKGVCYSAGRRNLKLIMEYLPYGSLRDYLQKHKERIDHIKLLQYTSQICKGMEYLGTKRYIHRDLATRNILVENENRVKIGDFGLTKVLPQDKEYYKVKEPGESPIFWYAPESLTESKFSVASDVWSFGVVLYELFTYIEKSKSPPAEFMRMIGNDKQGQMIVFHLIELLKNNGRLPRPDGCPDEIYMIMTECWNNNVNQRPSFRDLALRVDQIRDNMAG
Sequence of Vascular endothelial growth factor receptor 2 (Homo sapiens) (P35968 whole entry): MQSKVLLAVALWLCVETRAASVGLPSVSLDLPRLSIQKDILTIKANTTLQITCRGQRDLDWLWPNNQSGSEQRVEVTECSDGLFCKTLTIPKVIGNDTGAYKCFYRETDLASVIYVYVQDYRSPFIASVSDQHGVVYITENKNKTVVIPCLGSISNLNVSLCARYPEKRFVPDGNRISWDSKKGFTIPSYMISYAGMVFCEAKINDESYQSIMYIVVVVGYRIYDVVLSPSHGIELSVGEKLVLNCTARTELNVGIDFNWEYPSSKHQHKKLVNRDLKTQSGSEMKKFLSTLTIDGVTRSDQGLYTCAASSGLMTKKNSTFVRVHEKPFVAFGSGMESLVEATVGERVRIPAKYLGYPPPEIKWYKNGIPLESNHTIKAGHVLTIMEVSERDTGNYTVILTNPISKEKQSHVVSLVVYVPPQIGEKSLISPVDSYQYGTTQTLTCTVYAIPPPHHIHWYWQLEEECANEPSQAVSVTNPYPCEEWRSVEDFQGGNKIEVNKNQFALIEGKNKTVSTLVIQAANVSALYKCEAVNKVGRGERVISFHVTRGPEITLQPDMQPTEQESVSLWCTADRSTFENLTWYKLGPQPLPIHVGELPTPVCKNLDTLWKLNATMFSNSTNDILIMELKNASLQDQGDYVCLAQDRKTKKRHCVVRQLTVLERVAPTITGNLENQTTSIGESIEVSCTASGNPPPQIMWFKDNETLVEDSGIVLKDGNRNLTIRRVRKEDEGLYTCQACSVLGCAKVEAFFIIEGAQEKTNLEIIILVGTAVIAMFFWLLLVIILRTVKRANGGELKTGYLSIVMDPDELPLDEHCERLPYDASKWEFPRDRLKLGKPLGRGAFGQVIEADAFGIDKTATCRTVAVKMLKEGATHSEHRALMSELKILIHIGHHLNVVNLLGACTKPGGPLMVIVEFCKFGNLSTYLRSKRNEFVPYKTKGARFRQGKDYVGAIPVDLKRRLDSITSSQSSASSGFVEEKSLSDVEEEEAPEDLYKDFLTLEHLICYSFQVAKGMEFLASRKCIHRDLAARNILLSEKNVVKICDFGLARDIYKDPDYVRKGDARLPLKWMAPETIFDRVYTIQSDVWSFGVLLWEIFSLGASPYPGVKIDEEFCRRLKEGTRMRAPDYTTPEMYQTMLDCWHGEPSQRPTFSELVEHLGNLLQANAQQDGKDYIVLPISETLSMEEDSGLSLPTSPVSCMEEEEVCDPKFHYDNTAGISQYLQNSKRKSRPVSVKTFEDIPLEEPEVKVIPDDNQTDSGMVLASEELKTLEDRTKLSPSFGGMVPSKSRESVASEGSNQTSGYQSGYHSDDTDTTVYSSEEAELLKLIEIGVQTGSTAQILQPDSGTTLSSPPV
Sequence of Mast/stem cell growth factor receptor Kit (Homo sapiens), P10721 [T670I] (P10721 whole entry T670I): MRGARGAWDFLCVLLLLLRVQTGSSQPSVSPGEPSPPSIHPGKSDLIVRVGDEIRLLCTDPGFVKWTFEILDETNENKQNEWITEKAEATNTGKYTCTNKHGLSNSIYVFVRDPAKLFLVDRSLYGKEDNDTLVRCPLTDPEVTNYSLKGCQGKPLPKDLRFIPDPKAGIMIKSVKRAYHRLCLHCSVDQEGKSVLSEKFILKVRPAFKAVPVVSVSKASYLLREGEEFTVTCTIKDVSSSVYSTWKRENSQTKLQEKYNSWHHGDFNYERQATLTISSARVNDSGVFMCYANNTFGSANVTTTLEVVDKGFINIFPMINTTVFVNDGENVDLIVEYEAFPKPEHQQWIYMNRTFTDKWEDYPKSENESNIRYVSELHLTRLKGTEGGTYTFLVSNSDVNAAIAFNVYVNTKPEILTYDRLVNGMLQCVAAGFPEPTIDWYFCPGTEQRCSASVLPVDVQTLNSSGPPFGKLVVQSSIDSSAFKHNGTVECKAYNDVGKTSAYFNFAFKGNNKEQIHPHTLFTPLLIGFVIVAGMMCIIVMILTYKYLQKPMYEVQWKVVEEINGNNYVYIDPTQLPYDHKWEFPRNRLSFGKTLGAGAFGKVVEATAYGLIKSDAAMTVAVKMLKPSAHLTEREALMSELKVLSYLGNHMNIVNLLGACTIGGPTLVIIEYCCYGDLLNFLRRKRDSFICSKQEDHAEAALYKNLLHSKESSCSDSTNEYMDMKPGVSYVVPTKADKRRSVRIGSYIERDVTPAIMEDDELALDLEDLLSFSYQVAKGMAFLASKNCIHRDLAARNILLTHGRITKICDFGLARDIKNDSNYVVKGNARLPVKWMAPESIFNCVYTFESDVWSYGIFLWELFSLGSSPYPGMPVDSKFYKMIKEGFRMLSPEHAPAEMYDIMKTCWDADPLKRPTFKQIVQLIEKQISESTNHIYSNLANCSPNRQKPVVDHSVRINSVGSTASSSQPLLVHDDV
Sequence of Tyrosine-protein kinase Lck (Homo sapiens) (P06239 2-509 limits assumed): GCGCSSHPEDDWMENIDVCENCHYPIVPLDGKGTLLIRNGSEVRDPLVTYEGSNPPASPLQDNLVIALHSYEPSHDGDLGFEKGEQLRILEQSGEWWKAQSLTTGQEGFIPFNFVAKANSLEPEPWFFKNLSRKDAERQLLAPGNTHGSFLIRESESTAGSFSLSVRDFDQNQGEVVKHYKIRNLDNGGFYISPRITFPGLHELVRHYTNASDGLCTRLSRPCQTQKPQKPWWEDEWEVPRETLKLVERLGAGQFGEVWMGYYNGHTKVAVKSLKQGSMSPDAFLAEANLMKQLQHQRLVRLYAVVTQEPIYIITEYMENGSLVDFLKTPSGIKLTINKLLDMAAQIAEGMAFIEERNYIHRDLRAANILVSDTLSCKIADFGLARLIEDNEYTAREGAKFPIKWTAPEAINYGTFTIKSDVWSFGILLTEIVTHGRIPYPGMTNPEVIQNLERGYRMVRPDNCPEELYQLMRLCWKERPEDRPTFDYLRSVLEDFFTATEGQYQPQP

Compound	inhibition [1] [%]	inhibition [2] [%]	inhibition [3] [%]	inhibition [4] [%]	inhibition [5] [%]	inhibition [6] [%]	inhibition [7] [%]	inhibition [8] [%]	inhibition [9] [%]	inhibition [10] [%]	inhibition [11] [%]	inhibition [12] [%]	inhibition [13] [%]	inhibition [14] [%]	inhibition [15] [%]	inhibition [16] [%]	inhibition [17] [%]	inhibition [18] [%]	inhibition [19] [%]	inhibition [20] [%]
CC1=C(C(=O)Nc2ccc3[nH]ncc3c2)C(c2ccc(F)cc2)NC(=O)N1 (stereo unspecified)	1.33	14.4	70.3	2.59	35.1	1.07	30.8	4.24	12.3	5.14	3.87	0.52	1.15	1.53	0.34	-1.67	0.31	-0.28	3.1	0.93
COc1cc2ncn(-c3cc(O[C@H](C)c4ccccc4Cl)c(C(N)=O)s3)c2cc1OC	8.66	8.61	21.9	1.66	6.6	0.32	25.9	36.4	72.5	7.11	27.1	4.82	14.6	5.66	32.1	4.1	13.9	5.7	27.7	3.77
Cc1ccc(NC(=O)c2ccnc(N3CCCC3)c2)cc1-c1ccc(C(=O)NCC2CC2)cc1	-1.06	4.61	5.32	1.37	2.33	-2.85	2.32	9.55	10.2	5.54	2.92	2.61	7.08	2.54	3.2	0.26	1.23	-3.71	1.56	2.27
COC(=O)Nc1nc2cc(Oc3cccc(NC(=O)Nc4cc(C(F)(F)F)ccc4F)c3)ccc2[nH]1	0.67	0.78	4.36	-0.5	-0.07	1.1	2.02	19.1	63.5	4.16	48.2	1.96	-0.67	-2.55	2.17	4.04	38.8	1.15	10.5	0.06
CN(C)c1cc2c(Nc3ccc4nc(Cc5ccccc5)[nH]c4c3)ncnc2cn1	1.51	5.67	8.16	2.34	1.44	-1.29	-1.24	7.5	10.4	4.97	19.2	7.07	7.56	2.88	6.63	1.39	7.78	7.36	33	6.47
Fc1cccc(COc2ccc(Nc3ncnc4sc(-c5cccs5)cc34)cc2Cl)c1	1.32	-0.79	-0.37	-0.63	0.58	1.46	1.31	4.41	7.67	9.52	6.67	4.5	1.72	1.75	2.96	4.3	2.12	0.99	3.56	-0.03
CCN1CCC(CC(=O)Nc2n[nH]c3nc(-c4cccs4)c(Br)cc23)CC1	0.48	-7.81	-3.93	-1.09	-2.38	0.48	2.19	1.49	15.5	-4.07	-0.08	-1.28	-0.19	-3.78	0.16	3.05	2.07	-1.7	4.73	0.15
COc1ccc(-c2ccncc2)cc1C(N)=O	2.32	0.28	3.27	2.44	3.4	-2	0.37	2.67	13	3.75	8.81	5.33	6.29	2.7	5.32	-1.34	-1.88	3.42	4.47	5.46
COc1cc2ncn(-c3cc(O[C@@H](C)c4ccccc4Cl)c(C(N)=O)s3)c2cc1OC	3.19	0.34	3.27	2.38	1.08	-3.05	1.97	18	67.7	4.65	11.9	3.28	6.34	3.02	5.54	4.09	3.09	4.64	19.6	3.53
CCn1c(-c2nonc2N)nc2cncc(C(=O)N3CC[C@H](N)C3)c21	1.18	-1.1	22.4	0.61	1.25	-0.95	-0.29	7.05	15.8	5.39	6.77	5.29	5.73	3.35	3.02	2.5	-1.61			4.31
O=C1Nc2ccc(C(=O)c3ccco3)cc2C1=Cc1cc(Cl)c(O)c(Cl)c1	3.21	5.2	7.05	2.07	6	12.7	66.9	6.41	18.7	16.6	63.5	1.83	0.61	2.58	21.1	3.94	6.75	2.53	12.8	9.03
O=C1NC(=O)C(c2cccc(Cl)c2)=C1Nc1ccc(O)c(Cl)c1	1.28	2.54	7.81	0.65	2.24	3.49	51.4	3.41	20.1	-3.91	-2.75	0.75	-6.88	-1.24	-2.14	-1.77	1.92	1.6	6.56	0
NS(=O)(=O)c1cccc(-c2ccc3c(NC(=O)C4CC4)n[nH]c3c2)c1	0.22		-4.88	-0.14	-1.18	-0.5	1.58	0.44	6.32	-1.56	0.12	1.16	3.53	-3.61	-1.9	1.03	4.07	-1.55	3.43	0.03
NC(=O)c1ccc(-c2nc(-c3ccccn3)c(-c3ccc4c(c3)OCO4)[nH]2)cc1	1.43	3.36	8.87	1.02	1.92	-1.26	0.2	2.91	3.09	1.09	4.68	7.73	5.29	0.05		1.28	6.23	2.19	4.07	3.03
